In all, about 33,000 sequences were measured (“e-score”: median about -0.05, highest 2% from about 0.38 on). Shown is part of a subset that was picked to be rich in the highest values.

In this experiment the target is T1, SIX1-Q177R homeodomain (human, UniProt Q15475 108-198, Q177R).
T1 sequence: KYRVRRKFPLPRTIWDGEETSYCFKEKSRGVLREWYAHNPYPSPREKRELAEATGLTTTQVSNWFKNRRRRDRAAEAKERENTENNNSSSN
In words: universal protein binding microarray; Universal all-10-mer PBM (8x60K, AMADID 030236), 300 nM GST-tagged protein, Alexa Fluor 488 anti-GST; buffer, salt, pH and temperature not stated (as in Berger); high values mean tight binding. As to conditions: protein: ivt; tags: N-terminal GST; dsDNA, one strand shown. Put shortly: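 Duplicate protein binding microarrays (universal 'all 10-mer', 8×60K format) were incubated with GST-tagged homeodomains at 300 nM final concentration. Binding was quantified as 8-mer E-scores with the Universal PBM Analysis Suite.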
For GTACACGA, the binding signal came to 0.4189 ± 0.00327 E-score. Then GGGGTCTA, with 0.229 ± 0.0526 E-score. Then CGTAACCC, with 0.225 ± 0.019 E-score; and AACAACAC, with 0.414 ± 0.0082 E-score. Then ATGAACAC, with 0.4 ± 0.0197 E-score. Take AACCCCAT: the binding signal was 0.169 ± 0.00626 E-score. As for CGCGTATC, the figure is 0.155 ± 0.05 E-score; as for ACCACACA, 0.196 ± 0.00984 E-score. As for GGCTACGA, the figure is 0.196 ± 0.00863 E-score; as for CGATACCG, 0.233 ± 0.0113 E-score; as for CTAGCAAA, 0.173 ± 0.0314 E-score. As for AGCACCAC, the figure is 0.272 ± 0.00962 E-score; as for CACGACGG, 0.182 ± 0.0214 E-score; as for GTTAAGGA, 0.163 ± 0.00211 E-score.

Regarding AGGACCCC, the binding signal came out at 0.205 ± 0.0283 E-score. Then AATCGTGT, with 0.369 ± 0.0106 E-score; and GCCTACGC, with 0.167 ± 0.0292 E-score; and TCTAGACA, with 0.155 ± 0.0039 E-score. Then AGGGATCC, with 0.212 ± 0.0252 E-score; and CACGGGGA, with 0.199 ± 0.0103 E-score; and AGGTGTAC, with 0.4703 ± 0.00148 E-score.

As for TAGCTACA, the binding signal was found to be 0.209 ± 0.0332 E-score.

As to CACTAGGC, the binding signal was found to be 0.221 ± 0.00293 E-score. Then AGTGTAAT, with 0.413 ± 0.0369 E-score. Then GGTGTTAA, with 0.475 ± 0.00681 E-score. As for CACAACTG, the figure is 0.1786 ± 0.00129 E-score. Consider GAGCGACA, for which the binding signal came to 0.185 ± 0.0595 E-score. Turning to CCGGGTTA, the binding signal worked out at 0.2 ± 0.024 E-score. As for AACACTGA, the figure is 0.35 ± 0.0172 E-score. Then GATCCCCC, with 0.368 ± 0.0192 E-score. As for CACCCAAA, the figure is 0.255 ± 0.0189 E-score; as for GTACACAA, 0.308 ± 0.0492 E-score; as for CCAACTAC, 0.151 ± 0.00402 E-score.

Turning to CAGTGTAC, the binding signal came to 0.4035 ± 0.00271 E-score. As for CACTCCCG, the figure is 0.1824 ± 0.000608 E-score; as for ACTTAATG, 0.219 ± 0.0268 E-score; as for CGCGGGCA, 0.276 ± 0.0364 E-score. Then ATCCGACC, with 0.153 ± 0.0521 E-score; and CCCCGCAA, with 0.17 ± 0.00535 E-score. Then CATACCCC, with 0.205 ± 0.0264 E-score. As for CGGATAAC, the binding signal stood at 0.213 ± 0.00738 E-score. Then ACACGAAG, with 0.346 ± 0.00991 E-score. Then CGACACGC, with 0.424 ± 0.0203 E-score; and GTGTAAAA, with 0.401 ± 0.049 E-score; and ACCCGGTA, with 0.236 ± 0.00419 E-score.

Take ACCATCAG: the binding signal turned out to be 0.181 ± 0.0146 E-score. Then CAATAGGG, with 0.2 ± 0.0026 E-score; and TGACACCA, with 0.4915 ± 0.00377 E-score.

Regarding CTGCACCC, the binding signal is 0.209 ± 0.0458 E-score. ACACTTTC: the binding signal was found to be 0.354 ± 0.0256 E-score. Then AAGCACCA, with 0.24 ± 0.00412 E-score; and ACTCGGGC, with 0.161 ± 0.036 E-score; and CACGAAAA, with 0.157 ± 0.0159 E-score. As for CCCGTCTC, the figure is 0.239 ± 0.00285 E-score; as for AAGGATCC, 0.178 ± 0.0155 E-score; as for CACAGCTA, 0.177 ± 0.0139 E-score.

Take ACACCGAC: the binding signal was determined as 0.475 ± 0.00507 E-score. Then ATCGCGGG, with 0.167 ± 0.0319 E-score. Then GGTCACAC, with 0.384 ± 0.0098 E-score. Take GAGTAACA: the binding signal was found to be 0.24 ± 0.0048 E-score. Turning to GACGCCAC, the binding signal was 0.201 ± 0.00624 E-score.

On to ACCCCGGC, for which the binding signal turned out to be 0.262 ± 0.0281 E-score. Then AGGGAGTG, with 0.163 ± 0.00586 E-score; and GACCCCCA, with 0.233 ± 0.0487 E-score.

On to ACACGGTC, for which the binding signal worked out at 0.4128 ± 0.00131 E-score.

Take CACGAGAC: the binding signal came to 0.154 ± 0.0312 E-score. Regarding ACACGGGT, the binding signal turned out to be 0.4532 ± 0.00279 E-score. Then AAACACGG, with 0.3488 ± 0.00234 E-score. As for GTATCGCA, the figure is 0.234 ± 0.0133 E-score. As for ACACCCTC, the figure is 0.4743 ± 0.00338 E-score; as for CGTATACG, 0.153 ± 0.0218 E-score.

As for AGGTAGTG, the binding signal was 0.2489 ± 0.00187 E-score. Then GGAGTAAA, with 0.222 ± 0.0733 E-score. Then CGGGGGTC, with 0.314 ± 0.0405 E-score; and GGTTAAAC, with 0.183 ± 0.0367 E-score; and CATACTCC, with 0.21183 ± 0.000205 E-score. With GTGTGCCA, the binding signal turned out to be 0.242 ± 0.0264 E-score. Regarding GGGTCATA, the binding signal amounted to 0.237 ± 0.0329 E-score.

With GCGTTACA, the binding signal was 0.201 ± 0.00911 E-score. Then CCTGACGC, with 0.161 ± 0.00552 E-score; and CACTTGCC, with 0.227 ± 0.036 E-score; and AGTGTCTA, with 0.3723 ± 0.00362 E-score. As for ATGGTGTA, the figure is 0.4792 ± 0.00274 E-score.

For ATTGACAC, the binding signal turned out to be 0.438 ± 0.0129 E-score.

For GTGCAACA, the binding signal stood at 0.292 ± 0.0195 E-score. With GGGTCAGA, the binding signal worked out at 0.196 ± 0.0143 E-score.

The values above are taken from PMC10668032, “Altered binding affinity of SIX1-Q177R correlates with enhanced WNT5A and WNT pathway effector expression in Wilms tumor”.
